Measured values from PubChem BioAssay AID1159580 (chemical genetic matrix, 2015).
“And” between values parts separate entries of the source, which are not always exact repeats. Identical values can stand only once. Out of some 5,500 compounds screened, about 2,000 (36%) were called active. Roughly 18% stayed inconclusive and do not appear here. No stated cut-off is given here; in the data, active means normalized growth mostly below about 0.91 (no sharp cut-off); inconclusive means no clear call, values can overlap the other calls; inactive means mostly above about 0.92. The list shows a part of the results.

Assay: chemical genetic growth profiling, strain panel (AID 1159580);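 further: tested at 20 µM; growth read once vehicle control cultures reached saturation at 30 °C; 1 = growth at the plate median or of vehicle wells; lower values mean less growth of the strain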
Settings: S. cerevisiae deletion strains, growth OD

Measured: normalized growth

CNC1(C)C2CCC(C2)C1(C)C (stereo unspecified)
inactive: locus YAL013W, strain DEP1, active compounds read low 0.982 | locus YAL021C, strain ccr4, active compounds read low 0.97 | locus YAL026C, strain drs2, active compounds read low 1 | locus YAL030W, strain snc1, active compounds read low 1 | locus YAL040C, strain CLN3, active compounds read low 1 | locus YBL061C, strain skt5, active compounds read low 0.998 | locus YBR009C, strain hhf1, active compounds read low 0.993 | locus YBR021W, strain FUR4, active compounds read low 1.03 | locus YBR023C, strain chs3, active compounds read low 0.981 | locus YBR171W, strain sec66, active compounds read low 0.986 | locus YBR229C, strain ROT2, active compounds read low 0.961 | locus YBR231C, strain swc5, active compounds read low 0.982 | locus YBR279W, strain paf1, active compounds read low 0.986 | locus YCL011C, strain gbp2, active compounds read low 0.996 | locus YCL016C, strain dcc1, active compounds read low 0.977 | locus YCL029C, strain bik1, active compounds read low 0.991 | locus YCL061C, strain MRC1 (second series), active compounds read low 0.999 | locus YCL061C, strain MRC1, active compounds read low 0.989 | locus YCL069W, strain vba3, active compounds read low 0.997 | locus YCR088W, strain abp1, active compounds read low 0.994 | locus YDL005C, strain med2, active compounds read low 0.992 | locus YDL035C, strain GPR1, active compounds read low 0.993 | locus YDL040C, strain nat1, active compounds read low 0.997 | locus YDL074C, strain BRE1, active compounds read low 0.957 | locus YDL101C, strain DUN1, active compounds read low 0.969 | locus YDL134C, strain PPH21, active compounds read low 0.989 | locus YDL185W, strain tfp1, active compounds read low 0.968 | locus YDL192W, strain arf1, active compounds read low 0.996 | locus YDR001C, strain nth1, active compounds read low 0.996 | locus YDR069C, strain doa4, active compounds read low 1.02 | locus YDR101C, strain arx1, active compounds read low 1.01 | locus YDR137W, strain rgp1, active compounds read low 0.987 | locus YDR150W, strain NUM1, active compounds read low 0.977 | locus YDR159W, strain sac3, active compounds read low 0.994 | locus YDR162C, strain NBP2, active compounds read low 0.913 | locus YDR195W, strain ref2 1 | locus YDR297W, strain sur2, active compounds read low 0.993 | locus YDR318W, strain mcm21, active compounds read low 1.03 | locus YDR334W, strain swr1, active compounds read low 1 | locus YDR335W, strain msn5, active compounds read low 0.999 | locus YDR363W, strain ESC2, active compounds read low 0.993 | locus YDR388W, active compounds read low 1.01 | locus YDR392W, strain spt3, active compounds read low 0.93 | locus YDR502C, strain sam2, active compounds read low 0.984 | locus YEL003W, strain gim4, active compounds read low 1 | locus YEL037C, strain rad23, active compounds read low 0.995 | locus YEL061C, strain CIN8 (second series), active compounds read low 1 | locus YEL061C, strain CIN8, active compounds read low 0.982 | locus YER002W, strain NOP16, active compounds read low 1 | locus YER015W, strain faa2, active compounds read low 1 | locus YER016W, strain bim1, active compounds read low 0.997 | locus YER110C, active compounds read low 0.993 | locus YER111C, strain swi4, active compounds read low 1 | locus YER155C, strain BEM2 (second series), active compounds read low 0.995 | locus YER155C, strain BEM2, active compounds read low 0.987 | locus YER167W, strain BCK2, active compounds read low 1 | locus YFR010W, strain ubp6, active compounds read low 0.993 | locus YGL078C, strain dbp3, active compounds read low 0.992 | locus YGL086W, strain mad1, active compounds read low 1.01 | locus YGL167C, strain pmr1, active compounds read low 0.993 | locus YGL173C, strain kem1, active compounds read low 0.995 | locus YGL227W, strain vid30, active compounds read low 0.987 | locus YGL240W, strain doc1, active compounds read low 0.985 | locus YGL248W, strain PDE1, active compounds read low 0.982 | locus YGL253W, strain hxk2, active compounds read low 1 | locus YGR078C, strain PAC10, active compounds read low 0.978 | locus YGR135W, strain pre9, active compounds read low 0.96 | locus YGR229C, strain SMI1, active compounds read low 0.987 | locus YGR252W, strain gcn5, active compounds read low 1.08 | locus YHR013C, strain ard1, active compounds read low 0.982 | locus YHR027C, strain rpn1, active compounds read low 0.999 | locus YHR030C, strain SLT2, active compounds read low 0.996 and 0.974 | locus YHR079C, strain IRE1 (second series), active compounds read low 0.998 | locus YHR079C, strain IRE1, active compounds read low 0.941 | locus YHR094C, strain hxt1, active compounds read low 0.999 | locus YHR129C, strain ARP1, active compounds read low 0.99 | locus YHR142W, strain chs7, active compounds read low 0.974 | locus YHR200W, strain rpn10, active compounds read low 1 | locus YIL066C, strain RNR3, active compounds read low 0.989 | locus YIL073C, strain SPO22, active compounds read low 1.04 | locus YIL125W, strain kgd1, active compounds read low 0.989 | locus YIR030C, strain dcg1, active compounds read low 0.991 | locus YJL092W, strain hpr5, active compounds read low 0.991 | locus YJL095W, strain BCK1 (second series), active compounds read low 0.996 | locus YJL095W, strain BCK1, active compounds read low 0.996 and 0.958 | locus YJL115W, strain asf1, active compounds read low 0.993 | locus YJL129C, strain trk1, active compounds read low 0.976 | locus YJL134W, strain LCB3, active compounds read low 0.988 | locus YJL154C, strain vps35, active compounds read low 0.994 | locus YJL164C, strain tpk1, active compounds read low 0.985 | locus YJL166W, strain qcr8, active compounds read low 0.991 | locus YJL168C, strain set2, active compounds read low 0.993 | locus YJL187C, strain SWE1 (second series), active compounds read low 0.967 | locus YJL187C, strain SWE1, active compounds read low 0.995 | locus YJR043C, strain POL32, active compounds read low 1.02 | locus YJR066W, strain TOR1, active compounds read low 0.981
